Laboratory results published in PubChem BioAssay.
Values without a mark were called inactive. No rule for the calls is given here.

Each molecule was assayed against Pantothenate synthetase (Mycobacterium tuberculosis (strain ATCC 25618 / H37Rv)) (UniProt P9WIL5) (assay: Recombinant Mtb pantothenate synthetase (PanC) inhibitors, coupled enzyme, confirmatory (AID 375;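 also: 0% = full reaction with vehicle and 100% = no enzyme background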)). Details: coupled enzyme assay; at 10 µM, hits give high values.
Chain of Pantothenate synthetase (Mycobacterium tuberculosis (strain ATCC 25618 / H37Rv)) (P9WIL5 whole entry, looked up): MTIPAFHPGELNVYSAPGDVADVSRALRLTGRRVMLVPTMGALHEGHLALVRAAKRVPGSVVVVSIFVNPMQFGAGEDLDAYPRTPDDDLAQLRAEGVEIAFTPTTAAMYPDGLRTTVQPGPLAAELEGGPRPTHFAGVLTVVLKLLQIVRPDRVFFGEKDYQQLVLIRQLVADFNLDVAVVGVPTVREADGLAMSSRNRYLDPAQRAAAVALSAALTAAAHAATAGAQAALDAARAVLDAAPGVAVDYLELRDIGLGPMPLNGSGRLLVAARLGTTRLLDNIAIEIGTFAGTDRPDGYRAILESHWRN
For `c1cncc(-c2nc3c4ccccc4nc(N4CCC(N5CCCCC5)CC4)n3n2)c1`, the inhibition was 0%.
Work on `Clc1ccc2c(c1)C(N1CCNCC1)=Nc1ccccc1O2` yielded an inhibition of 8%.
For `CN(C)CCNc1oc(-c2ccccc2F)nc1C#N`, the inhibition was 1%.
`Cc1cc(C)n(C(=O)C23CC4CC(CC(C4)C2)C3)n1` gave an inhibition of 0%.
`O=C1OCc2cc(NC(=O)C3CCCO3)ccc21` (centres undefined) showed an inhibition of 5%.
`CCOC(=O)C1CCCN(C(=O)c2ccc(CS(=O)(=O)Cc3ccccc3C)o2)C1` (centres undefined) showed an inhibition of 3%.
With `CCCCSc1nc2c(cnn2-c2ccc(F)cc2)c(=O)[nH]1` the inhibition was 0%.
For `Cc1cc(C)c2c(N)c(C(=O)N3CCN(c4ncccn4)CC3)sc2n1`, the inhibition was 3%.
Molecule `O=C(COc1ccc(Cl)cc1)Nc1ncccn1` has an inhibition of 9%.
`COc1ccc(OC)c2[nH]c(=O)c(CCNC(=O)C(C)C)cc12` showed an inhibition of 0%.
For `CSc1n[nH]c(NCc2ccccc2)n1`, the inhibition was 6%.
Work on `Cc1cccc(N2CCN(C(=O)c3cc4ccccc4oc3=O)CC2)c1C` yielded an inhibition of 0%.
`COCCOC(=O)c1c(C)oc2ccc(NS(=O)(=O)c3ccc(F)cc3)cc12` was tested, and the inhibition was 3%.
Molecule `COCCCNC(=O)CSc1ccc(Cl)cc1` has an inhibition of 0%.
Molecule `O=C(NC1CC2CCC1C2)C1COc2ccccc2O1` (centres undefined) has an inhibition of 0%.
`CCOc1ccccc1N1C(=O)c2ccc(C(=O)Nc3cccnc3)cc2C1=O` was tested, and the inhibition was 4%.
For `N#CC(C(=O)Nc1ccc(Cl)c(Cl)c1)=C1Nc2ccccc2N1`, the inhibition was 2%.
Work on `O=C(NCCSc1c[nH]c2ccccc12)c1ccco1` yielded an inhibition of 0%.
`COC(=O)CN(c1ccc(C)c(Cl)c1)S(C)(=O)=O` showed an inhibition of 0%.
For `Cc1ccc(-c2ccc(/C=N/n3cnnc3)o2)cc1Cl`, the inhibition was 11%.
Molecule `Cn1c(=O)c2c(ncn2CC(O)CO)n(C)c1=O` (centres undefined) has an inhibition of 0%.
With `COc1cccc(NC(=O)N[C@@H](Cc2ccccc2)C(=O)O)c1` the inhibition was 0%.
With `Cn1c(=O)c2c(nc(CN3CCCCC3)n2CCCc2ccccc2)n(C)c1=O` the inhibition was 2%.
`CCCn1c2ccccc2c2nnc(SCC(=O)Nc3ncccn3)nc21` gave an inhibition of 8%.
`CCCCCn1c(CN2CCN(C(=O)c3ccco3)CC2)nc2c1c(=O)n(C)c(=O)n2C` was tested, and the inhibition was 1%.
In the case of `CCc1ccccc1NC(=O)c1cnc2n(c1=O)CCS2`, the inhibition is reported as 2%.
In the case of `CC(C)CCNC(=O)NC(=O)CN1C(=O)NC2(CCCCC2)C1=O`, the inhibition is reported as 2%.
With `N#CC1=C(N)C(C#N)(C#N)[C@H](c2ccsc2)[C@H]2COCC=C12` the inhibition was 0%.
Molecule `Cc1ccccc1-c1nc(CS(=O)(=O)CC(=O)NCc2ccccc2)c(C)o1` has an inhibition of 0%.
`COC(=O)c1cc(OC)c(OC)cc1NC(=O)CCC1CCCC1` gave an inhibition of 0%.
`CCCS(=O)(=O)N1CCN(C(=O)CCC2CCCC2)CC1` showed an inhibition of 0%.
`c1ccc2c(-c3nc(-c4ccncc4)no3)cccc2c1` showed an inhibition of 0%.
With `CC(N)C12CC3CC(C1)CC(C(C)N)(C3)C2` (centres undefined) the inhibition was 0%.
`COc1cccc2c1C(=O)c1c(O)c3c(c(O)c1C2=O)C[C@@](O)(C(=O)CO)C[C@@H]3O[C@H]1C[C@H](N)[C@H](O)[C@H](C)O1` gave an inhibition of 5%.
`COc1cccc(NC(=O)N2CCCC2C(=O)NC(C)C)c1` (centres undefined) gave an inhibition of 0%.
`Cc1ccc(-n2nnnc2SCC(=O)c2cc(C)n(-c3cc(C)on3)c2C)cc1` showed an inhibition of 4%.
`CCCN1C2CCCC1CC(NC(=O)c1ccccc1F)C2` (centres undefined) was tested, and the inhibition was 2%.
Work on `Cc1ccc(-n2c(=O)c3sccc3n(CC(=O)NCc3ccco3)c2=O)cc1` yielded an inhibition of 0%.
Work on `Cc1ccc2nc(NC(=O)CN(C)S(=O)(=O)c3cccc4nsnc34)sc2c1` yielded an inhibition of 0%.
